{"source": "the supplement of paper PMC9135407", "system": "primary human hepatic stellate cells (donor 1)", "test": "scaled lipid accumulation score (0 = DMSO-like, 1 = nortriptyline-like); higher = stronger HSC inactivation (lipid re-accumulation), active = hit call of the paper", "details": "48 h", "key": {"[1]": {"details": "library stock concentration: 80 uM"}, "[2]": {"details": "library stock concentration: 400 uM"}, "[3]": {"details": "library stock concentration: 2 mM"}, "[4]": {"details": "library stock concentration: 3.33 mM"}, "[5]": {"details": "library stock concentration: 10 mM"}, "[6]": {"details": "library stock concentration: 1 mM"}}, "note": "“And” between values parts separate entries of the source, which are not always exact repeats. Equal values may be shown once. Where a name gives a salt, the structure may show the parent alone. Among all 5,800 compounds or so, about 620 (11%) showed activity. The full list was thinned out, with actives kept by preference. A number with no mark means an inactive call.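 How the source made its calls: active = score above a cut-off or among the top three wells of a plate; in these data no inactive exceeds 0.85.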", "data": [{"smiles": "C[C@H]1[C@H]2CC[C@H]3[C@@H]4CC=C5C[C@@H](N(C)C)CC[C@]5(C)[C@H]4CC[C@]23CN1C", "note": "[Conessine]", "values": [{"measurement": "scaled lipid accumulation score", "value": 0.137}]}, {"smiles": "Cc1cc(C(C)Nc2ccccc2)c2nc(N3CCOCC3)cc(=O)n2c1", "note": "(stereo not drawn)", "values": [{"measurement": "scaled lipid accumulation score", "setting": "[1]", "value": "≤ -0.009"}, {"measurement": "scaled lipid accumulation score", "setting": "[2]", "value": "≤ -0.009 and ≤ -0.005"}, {"measurement": "scaled lipid accumulation score", "setting": "[3]", "value": "≤ -0.009 and ≤ -0.005"}, {"measurement": "scaled lipid accumulation score", "setting": "[4]", "value": "≤ 0"}, {"measurement": "scaled lipid accumulation score", "setting": "[5]", "value": "≤ 0 and ≤ -0.009 and ≤ -0.005"}]}, {"smiles": "c1ccc(CN2CCC3(CCCc4ccccc43)CC2)cc1", "note": "[L-687,384 hydrochloride]", "values": [{"measurement": "scaled lipid accumulation score", "setting": "[5]", "value": 0.374}]}, {"smiles": "Cl.Cl.O=C(NCCCN1CCC2(CC1)OCc1ccccc12)[C@H]1CCCN1Cc1ccccc1", "values": [{"measurement": "scaled lipid accumulation score", "setting": "[5]", "value": "0.974 (active)"}]}, {"smiles": "c1ccc(CN2CCC3(CCc4ccccc43)CC2)cc1", "note": "[L-693,403 maleate]", "values": [{"measurement": "scaled lipid accumulation score", "setting": "[5]", "value": 0.504}]}, {"smiles": "CC1(C)S[C@@H]2[C@H](N3C(=O)[C@@H](c4ccccc4)NC3(C)C)C(=O)N2[C@H]1C(=O)O", "note": "[Hetacillin potassium]", "values": [{"measurement": "scaled lipid accumulation score", "setting": "library stock concentration: 4.7 mM", "value": 0.007}, {"measurement": "scaled lipid accumulation score", "setting": "[5]", "value": "≤ 0"}]}, {"smiles": "CC(C)(C)CC(C)(C)c1ccc(O)c(Cc2ccc(Cl)cc2Cl)c1", "note": "[Clofoctol]", "values": [{"measurement": "scaled lipid accumulation score", "setting": "[5]", "value": "≤ -0.027"}]}, {"smiles": "CC(=O)O[C@]1(C(C)=O)CC[C@H]2[C@@H]3C=C(C)C4=CC(=O)CC[C@]4(C)[C@H]3CC[C@@]21C", "values": [{"measurement": "scaled lipid accumulation score", "setting": "[5]", "value": "≤ 0"}]}, {"smiles": "CC(=O)O[C@]1(C(C)=O)CCC2C3C=C(Cl)C4=CC(=O)CC[C@]4(C)C3CC[C@@]21C", "note": "(stereo partly drawn) [Chlormadinone acetate]", "values": [{"measurement": "scaled lipid accumulation score", "setting": "[5]", "value": "0.968 (active)"}]}, {"smiles": "CC(=O)O[C@]1(C(C)=O)CC[C@H]2[C@@H]3C=C(C)C4=CC(=O)CC[C@]4(C)[C@H]3CC[C@@]21C", "note": "[Megestrol acetate]", "values": [{"measurement": "scaled lipid accumulation score", "value": "≤ 0"}, {"measurement": "scaled lipid accumulation score", "setting": "library stock concentration: 5.2 mM", "value": "≤ 0 and 0.036"}, {"measurement": "scaled lipid accumulation score", "setting": "[5]", "value": "≤ 0"}]}, {"smiles": "CC(=O)O[C@]1(C(C)=O)CC[C@H]2[C@@H]3C=C(Cl)C4=CC(=O)CC[C@]4(C)[C@H]3CC[C@@]21C", "note": "[Chlormadinone acetate]", "values": [{"measurement": "scaled lipid accumulation score", "setting": "library stock concentration: 4.5 mM", "value": 0.064}, {"measurement": "scaled lipid accumulation score", "setting": "library stock concentration: 4.9 mM", "value": 0.08}]}, {"smiles": "CC(=O)O[C@]1(C(C)=O)CC[C@H]2[C@@H]3C=C(C)C4=CC(=O)CC[C@]4(C)[C@H]3CC[C@@]21C", "note": "[Megestrol Acetate]", "values": [{"measurement": "scaled lipid accumulation score", "setting": "[4]", "value": "≤ 0"}, {"measurement": "scaled lipid accumulation score", "setting": "[5]", "value": "≤ 0"}]}, {"smiles": "CC(C)n1cnc2c(NCc3ccccc3O)nc(NCCCO)nc21", "note": "[Cdk Inhibitor, p35]", "values": [{"measurement": "scaled lipid accumulation score", "setting": "[4]", "value": "≤ 0"}]}, {"smiles": "N[C@@H](Cc1cc(I)c(Oc2cc(I)c(O)c(I)c2)c(I)c1)C(=O)O", "note": "[Levothyroxine]", "values": [{"measurement": "scaled lipid accumulation score", "setting": "library stock concentration: 2.6 mM", "value": "≤ 0"}]}, {"smiles": "N[C@@H](Cc1cc(I)c(Oc2cc(I)c(O)c(I)c2)c(I)c1)C(=O)O", "values": [{"measurement": "scaled lipid accumulation score", "setting": "[5]", "value": "≤ 0"}]}, {"smiles": "N[C@@H](Cc1cc(I)c(Oc2cc(I)c(O)c(I)c2)c(I)c1)C(=O)O", "note": "[L-Thyroxine]", "values": [{"measurement": "scaled lipid accumulation score", "setting": "[4]", "value": "≤ 0"}, {"measurement": "scaled lipid accumulation score", "setting": "[5]", "value": "≤ 0"}]}, {"smiles": "c1ccc(C(OC2CCN(CCCc3nn[nH]n3)CC2)c2ccccc2)cc1", "values": [{"measurement": "scaled lipid accumulation score", "setting": "[6]", "value": "≤ 0"}]}, {"smiles": "O=C1c2ccc(O)c(O)c2C(=O)c2c(O)ccc(O)c21", "note": "[Quinalizarin]", "values": [{"measurement": "scaled lipid accumulation score", "setting": "[5]", "value": "≤ 0"}]}, {"smiles": "CCCCCCCCCCCCCCCCCC(=O)NCCO", "note": "[Stearoyl Ethanolamide]", "values": [{"measurement": "scaled lipid accumulation score", "setting": "[6]", "value": "≤ 0"}]}, {"smiles": "CC(C)OC(=O)CCC/C=C\\C[C@@H]1[C@@H](/C=C/[C@H](O)C2Cc3ccccc3C2)[C@@H](F)C[C@@H]1O", "note": "[AL 8810 isopropyl ester]", "values": [{"measurement": "scaled lipid accumulation score", "setting": "[6]", "value": "≤ 0"}]}, {"smiles": "CCCCCCOC(=O)[C@]1(O)C[C@@H]2O[C@@]1(C)n1c3ccccc3c3c4c(c5c6ccccc6n2c5c31)C(=O)NC4", "values": [{"measurement": "scaled lipid accumulation score", "setting": "library stock concentration: 900 uM", "value": 0.034}, {"measurement": "scaled lipid accumulation score", "setting": "[4]", "value": "≤ 0"}]}, {"smiles": "CN[C@@H]1C[C@H]2O[C@@](C)([C@@H]1OC)n1c3ccccc3c3c4c(c5c6ccccc6n2c5c31)C(=O)N[C@H]4O", "values": [{"measurement": "scaled lipid accumulation score", "setting": "[4]", "value": "1.21 (active)"}]}, {"smiles": "Cc1ncc(COP(=O)([O-])[O-])c(CN(CCN(CC(=O)O)Cc2c(COP(=O)([O-])O)cnc(C)c2O)CC(=O)O)c1O.[Mn].[Na+].[Na+].[Na+]", "values": [{"measurement": "scaled lipid accumulation score", "setting": "[5]", "value": 0.072}]}, {"smiles": "CC(C)CCCCCCC/C=C\\C(=O)O", "note": "[cis-.DELTA.2-11-methyl-Dodecenoic Acid]", "values": [{"measurement": "scaled lipid accumulation score", "setting": "[6]", "value": 0.068}]}, {"smiles": "CCOc1ccc(Nc2nc(-c3c(C)nc4ccccn34)cs2)cc1", "values": [{"measurement": "scaled lipid accumulation score", "setting": "[5]", "value": 0.446}]}, {"smiles": "CCCCC[C@H](O)/C=C/[C@H]1[C@H](O)CC(=O)[C@@H]1CC(=O)CCCCC(=O)O", "note": "[6-keto Prostaglandin E1]", "values": [{"measurement": "scaled lipid accumulation score", "setting": "[6]", "value": "≤ 0"}]}, {"smiles": "O=C(NC1CC1)c1cccc(-c2ccc3c(NC(=O)C4CC4)n[nH]c3c2)c1", "values": [{"measurement": "scaled lipid accumulation score", "setting": "[1]", "value": "≤ 0"}, {"measurement": "scaled lipid accumulation score", "setting": "[2]", "value": "≤ 0"}, {"measurement": "scaled lipid accumulation score", "setting": "[3]", "value": "≤ 0"}, {"measurement": "scaled lipid accumulation score", "setting": "[5]", "value": "≤ 0"}]}, {"smiles": "C[C@H](Nc1ncnc2nc[nH]c12)c1cc2cccc(Cl)c2c(=O)n1-c1ccccc1", "values": [{"measurement": "scaled lipid accumulation score", "setting": "[4]", "value": "≤ 0"}, {"measurement": "scaled lipid accumulation score", "setting": "[5]", "value": "≤ -0.001"}]}, {"smiles": "CCN(CC)Cc1ccc2cc(COC(=O)Nc3ccc(C(=O)NO)cc3)ccc2c1.Cl.O", "note": "[Givinostat (ITF2357)]", "values": [{"measurement": "scaled lipid accumulation score", "setting": "[4]", "value": "0.903 (active)"}, {"measurement": "scaled lipid accumulation score", "setting": "[5]", "value": "0.897 (active)"}]}, {"smiles": "CCN(CC)CCNC(=O)c1ccc(NC(C)=O)cc1", "note": "[N-Acetylprocainamide hydrochloride]", "values": [{"measurement": "scaled lipid accumulation score", "setting": "[5]", "value": "≤ 0"}]}, {"smiles": "CCN(CC)CCNC(=O)c1ccc(NC(C)=O)cc1", "note": "[Acecainide hydrochloride]", "values": [{"measurement": "scaled lipid accumulation score", "setting": "library stock concentration: 6.4 mM", "value": "≤ 0"}]}, {"smiles": "CCCCN(Cc1ccc(C(=O)NO)cc1)C(=O)Nc1ccccc1", "note": "[Nexturastat A]", "values": [{"measurement": "scaled lipid accumulation score", "setting": "[4]", "value": "≤ -0.009"}, {"measurement": "scaled lipid accumulation score", "setting": "[5]", "value": 0.176}]}, {"smiles": "COc1ccc(S(=O)(=O)N2c3ccc(Cl)cc3[C@](O)(c3ccccc3Cl)[C@@H]2C(=O)N2CCC[C@H]2C(N)=O)cc1OC", "values": [{"measurement": "scaled lipid accumulation score", "setting": "[5]", "value": 0.02}]}, {"smiles": "O=C(O)c1cc(=O)c2cccc(O)c2[nH]1", "note": "[Xanthurenic acid]", "values": [{"measurement": "scaled lipid accumulation score", "setting": "[5]", "value": "≤ 0"}]}, {"smiles": "O=C(Nc1cc2cc[nH]c2cn1)c1ccccc1", "values": [{"measurement": "scaled lipid accumulation score", "setting": "[4]", "value": "≤ -0.009"}, {"measurement": "scaled lipid accumulation score", "setting": "[5]", "value": "≤ 0"}]}, {"smiles": "CCN1CCN(Cc2ccc(NC(=O)c3ccc(C)c(Oc4ccnc5[nH]ccc45)c3)cc2C(F)(F)F)CC1", "values": [{"measurement": "scaled lipid accumulation score", "setting": "[1]", "value": 0.069}, {"measurement": "scaled lipid accumulation score", "setting": "[2]", "value": 0.308}, {"measurement": "scaled lipid accumulation score", "setting": "[3]", "value": 0.809}, {"measurement": "scaled lipid accumulation score", "setting": "[5]", "value": 0.792}]}, {"smiles": "Cc1ccc(C(=O)Nc2ccc(CN3CCN(C)CC3)c(C(F)(F)F)c2)cc1C#Cc1cnc2[nH]ncc2c1", "values": [{"measurement": "scaled lipid accumulation score", "setting": "[4]", "value": 0.479}, {"measurement": "scaled lipid accumulation score", "setting": "[5]", "value": 0.258}]}, {"smiles": "CCN1CCN(Cc2ccc(NC(=O)c3ccc(C)c(/C=C/c4cnc5[nH]ccc5c4OC)c3)cc2C(F)(F)F)CC1", "values": [{"measurement": "scaled lipid accumulation score", "setting": "[3]", "value": "0.888 (active)"}, {"measurement": "scaled lipid accumulation score", "setting": "[5]", "value": "1.11 (active)"}]}, {"smiles": "COC(=O)N1CCN(Cc2cccc(NC(=O)Nc3ccc(C)nc3)c2F)CC1", "values": [{"measurement": "scaled lipid accumulation score", "setting": "[4]", "value": "≤ 0"}, {"measurement": "scaled lipid accumulation score", "setting": "[5]", "value": 0.038}]}, {"smiles": "Cc1ccc(C(=O)Nc2ccc(CN3CCN(C)CC3)c(C(F)(F)F)c2)cc1C#Cc1cnc2cccnn12", "note": "[listing 1 of 3 here]", "values": [{"measurement": "scaled lipid accumulation score", "setting": "[2]", "value": "0.949 (active)"}, {"measurement": "scaled lipid accumulation score", "setting": "[3]", "value": "1.1 (active)"}, {"measurement": "scaled lipid accumulation score", "setting": "[5]", "value": "1.14 (active)"}]}, {"smiles": "Cc1ccc(C(=O)Nc2ccc(CN3CCN(C)CC3)c(C(F)(F)F)c2)cc1C#Cc1cnc2cccnn12", "note": "[listing 2 of 3 here]", "values": [{"measurement": "scaled lipid accumulation score", "setting": "[4]", "value": "1.06 (active)"}]}, {"smiles": "Cc1ccc(C(=O)Nc2ccc(CN3CCN(C)CC3)c(C(F)(F)F)c2)cc1C#Cc1cnc2cccnn12", "note": "[listing 3 of 3 here]", "values": [{"measurement": "scaled lipid accumulation score", "setting": "[1]", "value": 0.459}, {"measurement": "scaled lipid accumulation score", "setting": "[5]", "value": 0.533}]}, {"smiles": "CCN1CCN(Cc2ccc(Nc3ncc4c(n3)N(C)c3ccccc3C(=O)N4C)cc2C(F)(F)F)CC1", "values": [{"measurement": "scaled lipid accumulation score", "setting": "[1]", "value": 0.012}, {"measurement": "scaled lipid accumulation score", "setting": "[2]", "value": 0.132}, {"measurement": "scaled lipid accumulation score", "setting": "[3]", "value": 0.243}, {"measurement": "scaled lipid accumulation score", "setting": "[5]", "value": 0.479}]}]}
